Source: PubChem BioAssay (Tox21)
“And” between values parts separate entries of the source, which are not always exact repeats. Equal values may be shown once. Results filed as inconclusive are left out. More than one record can exist for a structure, and the calls need not agree. The source made the active and inactive calls. Unless noted, calls follow the shape of the dose curve; as a rule, active = well fitted curve in the direction sought with a large enough effect in the repeat runs; inconclusive = weak or mixed curves; inactive = no such curve, though single readings can be large; an effect the other way counts as inactive or inconclusive.

Assays:
[1] = qHTS assay to identify small molecule agonists of the peroxisome proliferator-activated receptor delta (PPARd) signaling pathway - cell viability counter screen (AID 743211); also: nearly all actives have a fitted effect of over 55% in size
Outline: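 Counter screen for cytotoxicity run in parallel with the PPARd reporter screen. Beta-lactamase reporter HEK293H cells exposed to compounds 17 h; ATP-based CellTiter-Glo luminescence quantified viability.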

[2] = biological target: Peroxisome proliferator-activated receptor delta (Homo sapiens) (UniProt Q03181); experiment: qHTS assay to identify small molecule agonists of the peroxisome proliferator-activated receptor delta (PPARd) signaling pathway (AID 743212; calls by dose curve)
Outline: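 GeneBLAzer PPARd UAS-bla HEK293H cells (beta-lactamase reporter under UAS control), plated and rested 5 h at 37 C, then exposed to compounds in DMSO at 37 C; LiveBLAzer B/G FRET substrate added, 2 h room temperature, fluorescence read.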

[3] = qHTS assay to identify small molecule antagonists of the peroxisome proliferator-activated receptor delta (PPARd) signaling pathway - cell viability counter screen (AID 743213); also: nearly all actives have a fitted effect of over 50% in size
Outline: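 PPARd-bla HEK293H cells (3000/well) got compound plus 300 nM L165041 agonist for 17 h at 37 C. Viability in the same wells came from CellTiter-Glo luminescence after 30 min at room temperature.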

[4] = biological target: Peroxisome proliferator-activated receptor delta (Homo sapiens) (UniProt Q03181); experiment: qHTS assay to identify small molecule antagonists of the peroxisome proliferator-activated receptor delta (PPARd) signaling pathway (AID 743215; active = well fitted inhibition curve with a large enough effect in the signal ratio in the repeat runs, not every such curve was filed as active; the % refers to the signal ratio;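 also: cells stimulated with agonist L165041 at 300 nM final during compound exposure; series mostly up to about 62 µM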)
Outline: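 Read-out is beta-lactamase FRET fluorescence, measured 2 h after substrate addition at room temperature. Beforehand, UAS-bla HEK293H cells carrying the PPARd reporter were exposed to compounds with L165041 at 300 nM final for 17 h at 37 C.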

[5] = qHTS assay to identify small molecule agonists of the farnesoid-X-receptor (FXR) signaling pathway - cell viability counter screen (AID 743218); also: nearly all actives have a fitted effect of over 45% in size
Outline: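 HEK 293T FXR-bla cells; 5 h pre-incubation, 16 h compound exposure at 37 C; LiveBLAzer substrate 2 h RT, then CellTiter-Glo 30 min RT, luminescence.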

[6] = qHTS assay to identify small molecule antagonists of the farnesoid-X-receptor (FXR) signaling pathway - cell viability counter screen (AID 743221; active = well fitted cell-killing curve with a large enough effect in the repeat runs, not every such curve was filed as active; also: nearly all actives have a fitted effect of over 50% in size)
Outline: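 Multiplexed counter screen: viability of FXR-bla HEK 293T cells under agonist stimulation by chenodeoxycholic acid (50 uM, final) and test compound for 16 h at 37 C, measured by CellTiter-Glo luminescence in the reporter wells.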

[7] = biological target: Vitamin D3 receptor (Homo sapiens) (UniProt P11473); experiment: qHTS assay to identify small molecule agonists of the vitamin D receptor (VDR) signaling pathway (AID 743222; calls by dose curve)
Outline: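 VDR-bla cells, 2,000/well; 4 h preincubation 37C; cpd (DMSO) 16 h; LiveBLAzer B/G substrate 2 h RT; fluorescence intensity read.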

[8] = biological target: Vitamin D3 receptor (Homo sapiens) (UniProt P11473); experiment: qHTS assay to identify small molecule antagonists of the vitamin D receptor (VDR) signaling pathway (AID 743223; active = well fitted inhibition curve with a large enough effect in the signal ratio in the repeat runs, not every such curve was filed as active; the % refers to the signal ratio)
Outline: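 Cells carrying a VDR-driven beta-lactamase reporter (VDR-bla) were co-treated with compound and 3 nM final 1alpha,25-dihydroxyvitamin D3 for 16 h at 37C; reporter activity was measured as FRET substrate fluorescence after 2 h at room temperature.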

[9] = qHTS assay to identify small molecule agonists of the vitamin D receptor (VDR) signaling pathway - cell viability counter screen (AID 743224); also: series mostly up to about 63 µM; nearly all actives have a fitted effect of over 50% in size
Outline: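 Luminescence from CellTiter-Glo, read after 30 min at room temperature, reports viability of VDR-bla cells treated with compounds for 16 h at 37C in the wells used for the beta-lactamase FRET read.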

[10] = qHTS assay to identify small molecule antagonists of the vitamin D receptor (VDR) signaling pathway - cell viability counter screen (AID 743225); also: nearly all actives have a fitted effect of over 50% in size
Outline: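 HEK293T VDR-bla; cpd + 1a,25-(OH)2D3 3 nM final, 16 h 37C/5% CO2; B/G FRET substrate 2 h RT; then CellTiter-Glo 30 min RT, luminescence.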

[11] = qHTS assay to identify small molecule agonists of the NFkB signaling pathway - cell viability counter screen (AID 1159515; calls by dose curve; also: series mostly up to about 61 µM; nearly all actives have a fitted effect of over 55% in size)
Outline: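 Luminescence from CellTiter-Glo (30 min, room temperature) gives viability, measured in the same wells as the beta-lactamase reporter read. Cells were NFkB-bla ME-180, 2,000 per well, treated 5 hr with compounds.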

[12] = qHTS assay to identify small molecule agonists of the endoplasmic reticulum stress response signaling pathway (AID 1159516; active = well fitted activation curve with a large enough effect in the signal ratio in the repeat runs, not every such curve was filed as active; the % refers to the signal ratio)
Outline: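 Read-out is beta-lactamase cleavage of a FRET substrate (405 nm excitation; 460 and 530 nm emissions) in ESRE-bla HeLa cells after a 5 hr compound exposure at 37 C. Substrate incubation ran 2 hr at room temperature.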

[13] = qHTS assay to identify small molecule agonists of the endoplasmic reticulum stress response signaling pathway - cell viability counter screen (AID 1159517; calls by dose curve)
Outline: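 Luminescence readout: CellTiter-Glo, 30 min RT, same wells as the ESRE-bla reporter read. HeLa ESRE-bla, 1,500 cells/well, o/n 37 C; cpd 5 hr 37 C/5% CO2.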

[14] = qHTS assay to identify small molecule antagonists of the retinoid-related orphan receptor gamma (ROR-gamma) signaling pathway - cell viability counter screen (AID 1159520); also: nearly all actives have a fitted effect of over 50% in size
Outline: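 Tet-on ROR gamma CHO cells (1,000/well) were plated 4 hr, given compounds in DMSO for 2 hr at 37 C, then induced with 1 uM final doxycycline for 16 hr. Viability was read as ATP by CellTiter-Glo luminescence after 30 min.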

[15] = biological target: Nuclear receptor ROR-gamma (Homo sapiens) (UniProt P51449); experiment: qHTS assay to identify small molecule antagonists of the retinoid-related orphan receptor gamma (ROR-gamma) signaling pathway (AID 1159521)
Outline: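 Cells were plated, rested 4 h at 37 C, exposed to compounds for 2 h, then given 1 uM final doxycycline hyclate to induce RORγ expression. After 16 h, ONE-Glo luminescence from the ROR response element reporter was measured.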

[16] = qHTS assay to identify small molecule agonists of the AP-1 signaling pathway - cell viability counter screen (AID 1159525; calls by dose curve; also: nearly all actives have a fitted effect of over 55% in size)
Outline: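 ME-180 AP-1-bla, 2500 cells/well, Opti-MEM + 0.5% dialyzed FBS; overnight 37 °C; cpd 15-pt titration, 5 h 37 °C; CellTiter-Glo 30 min RT; luminescence read; normalised to TOAB and DMSO controls.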

[17] = qHTS assay to identify small molecule agonists of the AP-1 signaling pathway (AID 1159526; calls by dose curve)
[18] = biological target: Retinoic acid receptor RXR-alpha (Homo sapiens) (UniProt P19793); experiment: qHTS assay to identify small molecule agonists of the RXR signaling pathway (AID 1159527; calls by dose curve; also: nearly all actives have a fitted effect of over 35% in size; also: potency is read from the fitted curve at half-maximal effect)
Outline: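 Cells plated at 2,000/well, rested 5 hr at 37 C, pin-dosed with DMSO compound solutions, incubated 16 hr, then loaded with B/G FRET substrate for 2 hr at RT before dual-emission fluorescence reading.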

[19] = biological target: Bile acid receptor (Homo sapiens) (UniProt Q96RI1); experiment: qHTS assay to identify small molecule antagonists of the farnesoid-X-receptor (FXR) signaling pathway (AID 743217; active = well fitted inhibition curve with a large enough effect in the signal ratio in the repeat runs, not every such curve was filed as active; the % refers to the signal ratio)
Outline: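 HEK 293T FXR-UAS-bla, 5000 cells/well; compound + CDCA 50 uM final; 16 h, 37 °C; B/G FRET substrate 2 h RT; fluorescence.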

[20] = biological target: Bile acid receptor (Homo sapiens) (UniProt Q96RI1); experiment: qHTS assay to identify small molecule agonists of the farnesoid-X-receptor (FXR) signaling pathway (AID 743220; active = well fitted activation curve with a large enough effect in the signal ratio in the repeat runs, not every such curve was filed as active; the % refers to the signal ratio)
Outline: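 Beta-lactamase reporter under UAS control in GeneBLAzer FXR HEK 293T cells (5000/well) measured with LiveBLAzer FRET substrate after 2 h at room temperature. Compound exposure lasted 16 h at 37C.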

Measured: Potency

Peroxisome proliferator-activated receptor delta (Homo sapiens), sequence (Q03181 whole entry, looked up): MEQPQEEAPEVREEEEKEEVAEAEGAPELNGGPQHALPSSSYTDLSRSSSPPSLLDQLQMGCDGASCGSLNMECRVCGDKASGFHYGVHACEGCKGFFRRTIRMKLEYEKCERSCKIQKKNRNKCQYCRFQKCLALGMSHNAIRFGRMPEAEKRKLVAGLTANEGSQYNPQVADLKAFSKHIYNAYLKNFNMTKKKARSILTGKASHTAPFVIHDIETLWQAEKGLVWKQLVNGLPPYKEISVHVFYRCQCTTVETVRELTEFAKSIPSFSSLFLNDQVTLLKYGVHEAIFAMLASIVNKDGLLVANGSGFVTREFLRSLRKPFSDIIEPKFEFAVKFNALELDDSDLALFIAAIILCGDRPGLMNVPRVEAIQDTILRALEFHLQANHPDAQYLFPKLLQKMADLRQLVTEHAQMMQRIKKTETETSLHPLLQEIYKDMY
Vitamin D3 receptor (Homo sapiens), sequence (P11473 whole entry, looked up): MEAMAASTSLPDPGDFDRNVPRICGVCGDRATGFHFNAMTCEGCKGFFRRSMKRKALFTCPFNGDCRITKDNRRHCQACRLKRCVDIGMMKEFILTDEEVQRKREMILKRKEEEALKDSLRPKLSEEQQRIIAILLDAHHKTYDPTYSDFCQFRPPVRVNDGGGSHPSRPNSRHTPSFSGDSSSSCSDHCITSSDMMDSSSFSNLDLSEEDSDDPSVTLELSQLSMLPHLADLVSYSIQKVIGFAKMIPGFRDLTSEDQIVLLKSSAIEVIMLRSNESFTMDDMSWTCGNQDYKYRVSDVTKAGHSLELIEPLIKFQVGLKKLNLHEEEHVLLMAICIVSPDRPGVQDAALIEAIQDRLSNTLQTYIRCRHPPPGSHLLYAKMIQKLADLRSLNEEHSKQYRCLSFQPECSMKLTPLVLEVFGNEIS
Retinoic acid receptor RXR-alpha (Homo sapiens), sequence (P19793 whole entry, looked up): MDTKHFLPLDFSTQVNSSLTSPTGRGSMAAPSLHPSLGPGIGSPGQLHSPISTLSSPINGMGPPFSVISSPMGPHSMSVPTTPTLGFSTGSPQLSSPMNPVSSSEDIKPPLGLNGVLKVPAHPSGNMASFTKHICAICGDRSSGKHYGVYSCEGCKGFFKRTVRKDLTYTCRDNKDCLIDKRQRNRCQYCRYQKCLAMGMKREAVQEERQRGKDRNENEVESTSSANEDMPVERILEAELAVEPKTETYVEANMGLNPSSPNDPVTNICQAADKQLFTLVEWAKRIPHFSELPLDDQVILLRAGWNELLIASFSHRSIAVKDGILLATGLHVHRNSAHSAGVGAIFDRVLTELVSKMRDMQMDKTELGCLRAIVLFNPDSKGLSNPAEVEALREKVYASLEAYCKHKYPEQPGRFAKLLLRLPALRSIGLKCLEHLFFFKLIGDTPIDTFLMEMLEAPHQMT
Bile acid receptor (Homo sapiens), sequence (Q96RI1 whole entry, looked up): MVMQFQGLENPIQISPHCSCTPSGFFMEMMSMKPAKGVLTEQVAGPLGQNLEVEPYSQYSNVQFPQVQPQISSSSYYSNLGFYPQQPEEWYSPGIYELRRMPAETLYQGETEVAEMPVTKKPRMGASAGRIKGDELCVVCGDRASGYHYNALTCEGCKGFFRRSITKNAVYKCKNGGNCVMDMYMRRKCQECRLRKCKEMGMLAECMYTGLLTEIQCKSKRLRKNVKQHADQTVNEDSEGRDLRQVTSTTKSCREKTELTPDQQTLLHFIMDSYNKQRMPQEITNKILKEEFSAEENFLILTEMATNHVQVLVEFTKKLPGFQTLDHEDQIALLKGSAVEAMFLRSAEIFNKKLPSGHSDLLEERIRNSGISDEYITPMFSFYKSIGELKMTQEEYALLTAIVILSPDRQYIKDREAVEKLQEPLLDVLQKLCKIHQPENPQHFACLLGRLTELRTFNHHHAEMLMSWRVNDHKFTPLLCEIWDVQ

[O-]/[N+](=N\O)c1ccccc1
not listed: [18] | [19] | [20]
inactive: all other assays above

OC[C@H]1O[C@@H]2O[C@H]3[C@H](O)[C@@H](O)[C@@H](O[C@H]4[C@H](O)[C@@H](O)[C@@H](O[C@H]5[C@H](O)[C@@H](O)[C@@H](O[C@H]6[C@H](O)[C@@H](O)[C@@H](O[C@H]7[C@H](O)[C@@H](O)[C@@H](O[C@H]1[C@H](O)[C@H]2O)O[C@@H]7CO)O[C@@H]6CO)O[C@@H]5CO)O[C@@H]4CO)O[C@@H]3CO
not listed: [2] | [4] | [18] | [19] | [20]
inactive: all other assays above

CC1=CC(C)(C)Nc2ccccc21
not listed: [5] | [8] | [19] | [20]
inactive: all other assays above

CCC(Cc1c(I)cc(I)c(N)c1I)C(=O)O (stereo not given)
not listed: [2] | [8] | [17]
inactive: all other assays above

Brc1nc2ccccc2s1
not listed: [6] | [8]
inactive: all other assays above

c1ccc2ncccc2c1
not listed: [6] | [7] | [8] | [18] | [19] | [20]
inactive: all other assays above

CCCCCCOCCOCCO
inactive and 43.6 µM (active): [18]
not listed: [2] | [4] | [5] | [6] | [7] | [8]
inactive: all other assays above

CCc1cccc2c3c([nH]c12)C(CC)(CC(=O)O)OCC3 (stereo not given)
not listed: [2] | [4] | [5]
inactive: all other assays above

NCCOCCO
not listed: [5]
inactive: all other assays above

COCCOCCOCCO
not listed: [4] | [19] | [20]
inactive: all other assays above

Cc1ccc(C)c(O)c1
not listed: [5] | [6]
inactive: all other assays above

Nc1cc(Cl)c(N)c(Cl)c1
not listed: [5] | [8] | [18]
inactive: all other assays above

CC(C)=CCO
not listed: [4] | [18] | [19] | [20]
inactive: all other assays above

CC(C)[N+](C)(CCOC(=O)C1c2ccccc2Oc2ccccc21)C(C)C
not listed: [18]
inactive: all other assays above

C[N+](C)(C)CCO
not listed: [5] | [18] | [19] | [20]
inactive: all other assays above
